From PubChem
SARS PLpro yeast – qHTS of Yeast-based Assay for SARS-CoV PLP | S. cerevisiae expressing SARS-CoV PLpro, growth rescue | Potency, µM (highest dose often 32.9 µM), without a hit: at the top dose activity, positive = growth rescue, usual class: activators | hit rate 0.19% among 330,000 | AID 485353, 2010; calls by dose curve; further: 0% is about no effect; nearly all actives have a fitted effect of over 55% in size
Pf growth 48h – Primary qHTS for delayed death inhibitors of the malarial parasite plastid, 48 hour incubation. P. falciparum luciferase growth in erythrocytes, 48 h. Potency, µM (series often up to 28.7 µM), for inactives: at the highest dose activity change, negative = inhibition, most hits filed as inhibitors. hit rate 5.9% among 310,000. AID 504832, 2011; further: on the % scale 0 is the no-effect control and ±100 the full control effect
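Parasite viability was followed by luminescence of a genomically integrated firefly luciferase. Cultures held 0.1% parasitemia at 2% hematocrit (final), incubated under 5% CO2 at 37 C.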
Pf growth 96h – Primary qHTS for delayed death inhibitors of the malarial parasite plastid, 96 hour incubation. P. falciparum luciferase reporter growth, 96 h. Potency, µM (top dose mostly 28.7 µM), for the others: at the top dose activity change, negative = inhibition, usual class: inhibitors. hit rate 6.9% among 320,000; further: on the % scale 0 is the no-effect control and ±100 the full control effect
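Erythrocytes infected with luciferase-expressing P. falciparum were dispensed at 2% hematocrit and 0.05% parasitemia (final), then incubated with compounds 96 hours at 37 C in 5% CO2. Luminescence after detection reagent addition reported growth.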
NS1 function inh – qHTS Assay for Inhibitors of Influenza NS1 Protein Function; AID 2326, 2010; hit rate 0.4% among 270,000; Potency, µM (highest dose often 46.1 µM), for the others: at the highest dose activity, positive = more growth; calls by dose curve; further: actives are rising curves; nearly all actives have a fitted effect of over 50% in size
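A cell-based growth assay was used: compounds that relieve NS1-induced slow growth of budding yeast raise OD600. Assay medium was yeast nitrogen base with ammonium sulphate and -URA supplement, pH 6.0, with 2% galactose.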
An asterisk follows results filed as active; ? = inconclusive; nt = no result shown; [ ] = remark or other dose. Hits are enriched below; roughly 10% of the tested compounds scored in any of these assays. Unless noted, the call rests on the fitted dose curve; in most records, active means well fitted inhibition curve with a large enough effect; inconclusive means small, poorly fitted or top-dose-only effect, or another doubt; inactive means no such curve, though single readings can be large or run the other way. Potency means the concentration at half of the fitted maximal effect.

SMILES | SARS PLpro yeast | Pf growth 48h | Pf growth 96h | NS1 function inh
Cc1ccc2oc(C(=O)N(C)Cc3cnccn3)c(C)c2c1 | -1% | 2.9µM* | ? | 3%
CCOC(=O)c1c(CSc2ccc(CC)cc2)oc2ccc(O)c(CN(C)C)c12 | 11% | 2.3µM* | 11% | -2%
Cc1ccc2ccc[n+](Cc3ccccc3)c2c1 | 5% | 0.41µM* | 0.52µM* | nt
COCC(=O)n1nc(-c2ccc(Cl)cc2)nc1NCc1ccc(F)cc1 | -1% | nt | 2.9µM* | -4%
CCOC(=O)c1cc(C)sc1/N=C/C1=C(O)CCCC1=O | -11% | 13% | 21% | 25%
Cc1cc(C(=O)NCCN2C(=O)S/C(=C\c3cccs3)C2=O)ccc1[N+](=O)[O-] | -13% | 18% | 10% | 2%
CC(C)[C@H](NC(=O)[C@H](Cc1ccccc1)n1c(=O)[nH]c2ccccc2c1=O)C(=O)N1CCC[C@@H]1C(=O)O | 2% | 22% | 14% | -1%
COc1ccc(CCNc2ncnc3c2oc2ccccc23)cc1OC | -11% | ? | 2.9µM* | -84%
CC1CC(C)CN(CC(O)COCCOc2ccc(Br)cc2)C1 (stereo not drawn) | -8% | 9.3µM* | ? | 7%
CCOc1ccc(Br)cc1C(=O)N/N=C/c1ccccn1 | -1% | 9.3µM* | ? | -39%
COc1ccc(CCNC(=O)c2ccc(N(C)S(=O)(=O)c3ccc(C)cc3)cc2)cc1 | 0% | ? | 4% | nt
CCn1ccc(C(=O)Nc2ncc(C)s2)n1 | 1% | 24% | -15% | 0%
CCN(CC)c1ccc(N=Cc2c(O)n(-c3ccc(Cl)cc3)c(=O)[nH]c2=O)cc1 | 4% | -12% | ? | 6%
CN(Cc1ccccc1)C(=O)CN1CCN(C(c2ccccc2)c2ccccc2)CC1 | 0% | -33%[5.75 µM] | 10µM* | -6%
COc1ccc(CNC(=O)CN(C(=O)CCC(=O)Nc2nccs2)c2ccc(C)cc2)cc1 | 2% | ? | 7.4µM* | 13%
CCc1ccccc1N(CC(=O)N1CCCC1)S(C)(=O)=O | 1% | -2% | 10µM* | -13%
O=C1/C(=C/c2ccc(C(=O)O)cc2)CCC/C1=C\c1ccc(C(=O)O)cc1 | 15% | 2.1µM* | 1.5µM* | 23%
CCOC(=O)C1=C(c2ccccc2)NC(=S)NC1c1cc([N+](=O)[O-])ccc1OC (stereo not drawn) | 0% | 12µM* | 8% | 7%
COCc1cc(=O)[nH]c(SCCS(=O)(=O)c2ccc(Cl)cc2Cl)n1 | 0% | 3% | 1% | -7%
CC1(C)C2CCC1(C)C(NC(=O)CCN1CCCCC1)C2 (stereo not drawn) | 2% | 5% | 0.093µM* | 3%
CCC(=O)N1CCN(c2ccc(NC(=O)c3ccc([N+](=O)[O-])o3)cc2Cl)CC1 | -24% | ? | 14% | nt
COc1ccccc1CC(=O)NNC(=O)c1ccco1 | -1% | -2% | ? | 4%
CCCN1C(=O)/C(=C/c2ccco2)SC1=Nc1ccc(OC)cc1 | -3% | 10µM* | ? | 10%
CCn1c(=O)c2c(nc(SCC(=O)N3CCC(C)CC3)n2C)n(C)c1=O | 0% | -2% | 4% | 5%
Cc1c(C(=O)N2CCCCC2)c(S(=O)(=O)NCc2ccccc2Cl)c(C)n1C | -8% | -11% | 13µM* | -3%
SMILES | SARS PLpro yeast | Pf growth 48h | Pf growth 96h | NS1 function inh
Cc1ccccc1NC(=O)CSc1nnc(Cc2ccccc2)c(=O)n1N | -1% | 33% | 9% | nt
COc1ccc(C)cc1NC(=O)C(C)N(c1ccc(C)cc1)S(C)(=O)=O (stereo not drawn) | 3% | ? | -8% | -3%
CCOc1cccc(-c2nnc3sc(C4CCCCC4)nn23)c1 | -8% | 9.3µM* | 10µM* | -1%
CCOc1ccc(-c2nc(S(=O)(=O)c3ccccc3)c(NCc3cccnc3)o2)cc1 | 3% | 13µM* | nt | ?
COc1cc(C2/C(=C(\O)c3ccc4c(c3)OCCO4)C(=O)C(=O)N2Cc2ccco2)cc(OC)c1OC (stereo not drawn) | -5% | -3% | ? | 10%
COCc1cc(=O)[nH]c(SCCS(=O)(=O)c2ccc(C)cc2)n1 | 1% | 2.3µM* | -2% | 4%
CC(C)C[C@@]12C(=O)N(c3cccc(F)c3)C(=O)N1[C@H](c1ccc(Br)cc1)[C@@H]1C(=O)N(C(C)(C)C)C(=O)[C@@H]12 | -1% | 13µM* | 5.2µM* | nt
O=C(COc1ccc(C(=O)NCCN2CCOCC2)cc1)Nc1cccc(C(F)(F)F)c1 | 0% | -19% | ? | nt
Cc1cccc(CNC(=O)C2CCCN(c3nn4c(=O)cc(C)nc4s3)C2)c1 (stereo not drawn) | 2% | -18% | 1% | -1%
CCN(CC(=O)Nc1ccc(S(=O)(=O)N2CCCC2)cc1)Cc1ccccc1 | 2% | 13µM* | ? | nt
COc1ccc(NC(=O)[C@H](CCS(C)(=O)=O)N2Cc3ccccc3C2=O)c(OC)c1 | -7% | nt | 9.3µM* | -3%
O=C(Nc1ccc(F)cc1F)NC1CCN(Cc2c(F)cccc2Cl)CC1 | 0% | ? | ? | -4%
O=C(COC(=O)c1ccc(Br)cc1)NC(=O)NCc1ccccc1 | -14% | 6% | 34% | nt
COc1ccccc1C(=O)NNS(=O)(=O)c1ccc(F)cc1 | 4% | 3% | 4.1µM* | -3%
COc1ccc2c(c1)[C@@]13CCC=C[C@H]1[C@@H](C2)NCC3 | nt | 12µM* | -6% | nt
O=C(NNS(=O)(=O)c1ccc(Cl)cc1)c1sccc1-n1cccc1 | 2% | 1% | 44% | 20%
Cc1cc(OCCOCCNCc2ccccc2)ccc1C(C)C | -5% | ? | 7.4µM* | -25%
O=[N+]([O-])c1ccc(N2CCN(C(=S)NCc3ccc(Cl)cc3)CC2)cc1 | -1% | ? | 2% | ?
Nc1ncnc(Sc2ccccc2)c1[N+](=O)[O-] | 27% | 15µM* | 9.3µM* | -30%
CCn1c(CNC(=O)COc2ccc(C(C)C)cc2)nnc1SCC(=O)NC1CCCCC1C (stereo not drawn) | -6% | 12µM* | 10µM* | 2%
O=C(NCCc1ccc(Cl)cc1Cl)C1=CC=CN2CCS(=O)(=O)N=C12 | -5% | -25% | -1% | nt
O=C(On1c(-c2ccccc2)nc2ccccc2c1=O)c1ccco1 | nt | ? | -9% | -171%
Nc1nc(SCCO)[nH]c(=O)c1NC(=O)c1ccco1 | -5% | 22% | -22% | nt
COc1ccccc1-c1cc(C(=O)N/N=C/c2ccoc2)c2ccccc2n1 | -3% | 9.3µM* | 0% | ?
COc1cc(CN2CCN(C(c3ccccc3)c3ccccc3)CC2)cc(OC)c1OC | 4% | ? | 4.7µM* | -15%
